Source: PubChem
NSD2 HMT inh = NSD2 (human) methyltransferase inhibition; O96028; NSD2 peptide methylation, AlphaScreen, 120 min; inhibition, % at 12.5 µM; 310,000 compounds, 0.54% hits; AID 743445; in the data active means inhibition above about 50%
N-glyco inh = N-linked glycosylation inhibition. D54 ERlucT glycosylation luciferase reporter, 24 h; percent of 100 nM tunicamycin response. 360,000 compounds, 0.23% hits. AID 588692. reporter increase, % at 12.5 µM;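 active means mean luciferase reporter signal, scaled so untreated is 0 and the glycosylation-blocking control 100, at or above a set limit in every replicate; inconclusive means mean reaches the limit but not every replicate does; inactive means mean below the limit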;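 further: luciferase carries N-glycosylation sites so blocking glycosylation raises the light; 0% = median of neutral control wells and 100% = median of 100 nM tunicamycin wells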
PAX8 reporter = PAX8 transcriptional activity inhibition; AID 652154; inhibition, % at 12.6 µM; 360,000 compounds, 1.2% hits; RMG-I TPO-luciferase reporter, SteadyGlo, 24 h;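 active means mean replicate inhibition at least 60% with every replicate also reaching 60%; inconclusive means only one of the two criteria is met; inactive means mean below 60% and not all replicates reaching 60%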;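 further: luciferase light reporting Pax8 driven TPO promoter activity; plate controls were median of neutral control wells for no effect and mitoxantrone controls for full effect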
HIV Env fusion = inhibitors of HIV Env-mediated cell fusion; HeLa-JRFL Env/CEM21 cell fusion, luciferase; inhibition, % at 12.3 µM; AID 651610; 360,000 compounds, 1.1% hits;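 active means mean replicate inhibition score of at least 50 and every replicate individually at or above 50; inconclusive means only one of the two criteria met; inactive means mean below 50 and not all replicates reaching 50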;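 further: 0% = plate neutral controls and 100% = maraviroc near 300 nM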
EBV LMP1 NFkB = Epstein-Barr LMP1 NF-kappaB reporter inhibition; LMP1-induced NF-kappaB luciferase reporter cells, luminescence; inhibition, % at 12.5 µM; 350,000 compounds, 0.69% hits; AID 504558; in the data active means inhibition above about 41%; inconclusive means no clear call, values can overlap the other calls;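 further: 0% = neutral control wells and 100% = reference inhibitor control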
Shn3 3UTR inh = inhibitors of Schnurri-3 3'UTR reporter in osteoblasts | 360,000 compounds, 0.52% hits | AID 588674 | inhibition, % at 12.5 µM | Clone20 osteoblast Shn3 3'UTR firefly luciferase, 24 h;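 active means mean inhibition of at least 75% with every replicate also reaching 75%; inconclusive means mean inhibition at least 75% but some replicate below; inactive means mean inhibition below 75%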;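 further: 0% = median of neutral control wells and 100% = pilot-screen positive control compound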
Active calls of the source: *; ! = not active in a repeat; [ ] = another dose, or the depositor's remark. Rows were chosen to be rich in hits. Some 2.8% of all compounds tested hit in one or more screens of this group.

Results for O=C(C[C@H]1CC[C@@H]2NC[C@@H](O)COC[C@H]2O1)Nc1ccccc1 ?
PAX8 reporter: -7

How did CCN1CCN(c2sc(S(C)(=O)=O)nc2S(=O)(=O)c2ccc(C)cc2)CC1 do in these assays?
NSD2 HMT inh: 7; N-glyco inh: -13; PAX8 reporter: 71*; HIV Env fusion: 8; EBV LMP1 NFkB: 9; Shn3 3UTR inh: -4

How did COc1ccc(S(=O)(=O)Nc2ccc3c(c2)C(=O)N([C@@H](C)CO)C[C@H](C)[C@@H](CN(C)C(=O)C2CCCCC2)OCCCC[C@@H](C)O3)cc1 do in these assays?
PAX8 reporter: 37; HIV Env fusion: 5[16.7 µM]

What do the screens show for `C[C@@H]1CN([C@@H](C)CO)C(=O)c2c(c3ccccc3n2C)-c2ccccc2CO[C@H]1CN(C)S(=O)(=O)c1ccc(C#N)cc1`?
N-glyco inh: 3; PAX8 reporter: 23; HIV Env fusion: 69*; EBV LMP1 NFkB: 6; Shn3 3UTR inh: -19

Results for Cc1ccc(S(=O)(=O)N(C)C[C@@H]2OCCCC[C@H](C)Oc3ccc(NC(=O)Nc4ccc(F)cc4)cc3C(=O)N([C@H](C)CO)C[C@H]2C)cc1 ?
N-glyco inh: -8; PAX8 reporter: 64*; HIV Env fusion: -3; EBV LMP1 NFkB: -6; Shn3 3UTR inh: 34

How did COc1ccc2c3c(n(C)c2c1)[C@H](CO)N(C(=O)C1CCC1)CC31CCN(Cc2cccc(F)c2)CC1 do in these assays?
PAX8 reporter: 60*

Results for C[C@@H]1CN([C@H](C)CO)C(=O)c2cc(-c3cccc(C#N)c3)cnc2O[C@@H]1CN(C)Cc1cccnc1 ?
PAX8 reporter: -31

How did COC/C=C/C1=CC2=CC(=O)C(C)(OC(=O)c3cnc4ccccc4n3)C(=O)C2=CN1C1CC1 (stereo not drawn) do in these assays?
N-glyco inh: -1; PAX8 reporter: 66*; HIV Env fusion: -33; EBV LMP1 NFkB: -18; Shn3 3UTR inh: -6

Results for CCCC#Cc1ccc([C@@H]2[C@@H](C#N)N(C(=O)C3CCCCC3)[C@H]2CO)cc1 ?
PAX8 reporter: 83*; HIV Env fusion: 5[16.7 µM]

How did COC(=O)[C@]1(Cc2ccccc2)N=C(c2ccc(OCCCO)cc2)O[C@@H]1c1ccccc1CN=[N+]=[N-] do in these assays?
PAX8 reporter: 11; HIV Env fusion: 55[16.7 µM]

Results for CSc1ccccc1OCc1cc(C(=O)N2CCC[C@H]2C(N)=O)no1 ?
NSD2 HMT inh: -3; N-glyco inh: 3; PAX8 reporter: -13; HIV Env fusion: 3; EBV LMP1 NFkB: 63*; Shn3 3UTR inh: 1

Results for COc1ccc(CN(C)C[C@H]2OCCCC[C@H](C)Oc3ccc(NC(=O)Nc4ccc(C(F)(F)F)cc4)cc3C(=O)N([C@@H](C)CO)C[C@H]2C)cc1 ?
PAX8 reporter: 106*; HIV Env fusion: 8[16.7 µM]

Results for C[n+]1ccccc1/C=C1\Sc2ccccc2N1CCO ?
NSD2 HMT inh: 4; N-glyco inh: 2; PAX8 reporter: 15; HIV Env fusion: -44; EBV LMP1 NFkB: -7; Shn3 3UTR inh: 1

How did C[C@H]1CN([C@@H](C)CO)C(=O)c2ccccc2-c2ccccc2CO[C@H]1CN(C)S(=O)(=O)c1ccc(Cl)cc1 do in these assays?
PAX8 reporter: 21; HIV Env fusion: 55*[16.7 µM]

Results for ClC1=C(Cl)C(Cl)=C(Cl)C1=C/C=C/c1ccccc1 ?
NSD2 HMT inh: 5; N-glyco inh: -9; PAX8 reporter: -11; HIV Env fusion: -96; EBV LMP1 NFkB: 70*; Shn3 3UTR inh: 90*

Results for CCN1CCN(Cc2ccc(NC(=O)c3ccc(C)c(NC(=O)c4c[nH]c5cc(C(F)(F)F)ccc5c4=O)c3)cc2C(F)(F)F)CC1 ?
N-glyco inh: -22; PAX8 reporter: 80*; HIV Env fusion: 106*!; EBV LMP1 NFkB: 63*!; Shn3 3UTR inh: 99*!

What do the screens show for `CO[C@@H]1CN(C)C(=O)c2cc(NC(=O)C3CC3)ccc2OC[C@H](C)N(C(=O)Cc2ccccn2)C[C@H]1C`?
PAX8 reporter: 1; HIV Env fusion: 41[16.7 µM]

What do the screens show for `C[C@@H]1CN([C@@H](C)CO)C(=O)c2cc(NC(=O)CCC(F)(F)F)ccc2O[C@@H](C)CCCCO[C@H]1CN(C)Cc1ccc(C(F)(F)F)cc1`?
PAX8 reporter: 75*; HIV Env fusion: 17[16.7 µM]

Results for O=C(C[C@@H]1C[C@@H]2c3cc(NC(=O)c4ccc5c(c4)OCO5)ccc3O[C@@H]2[C@@H](CO)O1)NC1CCCC1 ?
PAX8 reporter: 6; HIV Env fusion: 11[16.7 µM]

What do the screens show for `CCCNC(=O)C[C@H]1CC[C@H]2[C@@H](COc3ccc(NS(=O)(=O)CC)cc3C(=O)N2C)O1`?
PAX8 reporter: 9; HIV Env fusion: 4[16.7 µM]

What do the screens show for `O=C(N/C(=C\c1ccccc1)C(=O)N1CCN(CCO)CC1)c1ccccc1`?
NSD2 HMT inh: -2; N-glyco inh: 1; PAX8 reporter: 5; HIV Env fusion: 79*; EBV LMP1 NFkB: -45; Shn3 3UTR inh: -15

How did O=[N+]([O-])c1ccc(Sc2cc[n+]([O-])c3ccccc23)c([N+](=O)[O-])c1 do in these assays?
NSD2 HMT inh: 7; N-glyco inh: 28*; PAX8 reporter: 22; HIV Env fusion: 5; EBV LMP1 NFkB: -13; Shn3 3UTR inh: -10

Results for Cc1noc(C)c1S(=O)(=O)N(C)C[C@H]1OCc2ccccc2-c2c(n(C)c3ccccc23)C(=O)N([C@@H](C)CO)C[C@H]1C ?
PAX8 reporter: 26; HIV Env fusion: 5[16.7 µM]

What do the screens show for `CN(Cc1ccc(F)cc1)C(=O)c1cc(COc2ccc(-n3cncn3)cc2)on1`?
NSD2 HMT inh: 4; N-glyco inh: -1; PAX8 reporter: 19; HIV Env fusion: 62*; EBV LMP1 NFkB: -8; Shn3 3UTR inh: 55

Results for C=CC[n+]1c(-c2ccc(C)cc2)csc1Nc1c(C)n(C)n(-c2ccccc2)c1=O ?
NSD2 HMT inh: 25; N-glyco inh: 0; PAX8 reporter: 2; HIV Env fusion: 9; EBV LMP1 NFkB: -3; Shn3 3UTR inh: 21

Results for CCOC(=O)N1CCN(C(=O)c2ccc(Cn3c(=S)[nH]c4ccc(Br)cc4c3=O)cc2)CC1 ?
NSD2 HMT inh: -3; N-glyco inh: -2; PAX8 reporter: 11; HIV Env fusion: 32; EBV LMP1 NFkB: 51*; Shn3 3UTR inh: inconclusive

Results for O=C(COC(=O)/C=C/c1ccc(F)cc1)Nc1ccc2[nH]c(=O)[nH]c2c1 ?
NSD2 HMT inh: 0; N-glyco inh: 0; PAX8 reporter: 6; HIV Env fusion: 4; EBV LMP1 NFkB: -3; Shn3 3UTR inh: -4

What do the screens show for `O=C(C[C@@H]1C[C@@H]2c3cc(NC(=O)C4CCC4)ccc3O[C@@H]2[C@H](CO)O1)NCc1ccc(-c2ccccc2)cc1`?
PAX8 reporter: -21; HIV Env fusion: 2[16.7 µM]

How did O=C(CCCN1C(=O)/C(=C/c2cccc(Br)c2)SC1=S)Nc1cccnc1 do in these assays?
NSD2 HMT inh: -5; N-glyco inh: 0; PAX8 reporter: 94*; HIV Env fusion: -11; EBV LMP1 NFkB: 8; Shn3 3UTR inh: -22

How did CCn1c(=N)c(S(=O)(=O)c2ccc(C)cc2)cc2c(=O)n3ccccc3nc21 do in these assays?
NSD2 HMT inh: 1; PAX8 reporter: -8; HIV Env fusion: 11
